Pf growth 48h = inhibits P. falciparum growth in the first generation, 48 h; P. falciparum luciferase growth in erythrocytes, 48 h; Potency, µM (series often up to 28.7 µM), hits mostly inhibitors; hit rate 5.9% among 310,000; AID 504832
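Compounds are pin-transferred into medium, infected erythrocytes (2% hematocrit, 0.1% parasitemia final) are added, and plates sit one parasite generation at 37 C in 5% CO2. Detection reagent is then added and luminescence measured.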
HCV inh = blocks hepatitis C virus; hit rate 3.4% among 340,000; Potency, µM (top dose mostly 41.8 µM), actives largely listed as inhibitors; Huh7.5.1 HCVcc-Cre infection, luciferase reporter, 44 h
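Cells seeded at 1,000/well and cultured 4 h, then compounds added followed by HCVcc-Cre virus (~0.5 moi). After 44 h further culture, luciferase substrate was added, plates held 15 min at room temperature, and luminescence read for 15 sec.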
AMA1 RON2 block = AMA1-RON2 (P. falciparum) interaction inhibition | AlphaScreen AMA1-biotinylated RON2 peptide binding | Potency, µM (series often up to 58.2 µM), usual class: inhibitors | hit rate 0.2% among 360,000 | AID 720542; further: nearly all actives have a fitted effect of over 45% in size
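AMA1 (3D7) with his tag at 25 nM final met compounds first, then biotinylated RON2 peptide at 25 nM; detection used donor plus acceptor beads, 10 µg/mL apiece, read by AlphaScreen after 30 min at room temperature.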
Pf growth 96h = P. falciparum growth inhibition at 96 hours. Potency, µM (top dose mostly 28.7 µM), usual class: inhibitors. P. falciparum luciferase reporter growth, 96 h. hit rate 6.9% among 320,000. AID 504834
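P. falciparum expressing integrated firefly luciferase, in erythrocytes at 2% hematocrit, 0.05% parasitemia, incubated with compounds 96 h at 37 C, 5% CO2. Growth inhibition read as loss of luminescence; two-generation exposure targets delayed-death apicoplast inhibitors.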
AmpC inh detg = AmpC beta-lactamase inhibition with detergent present; AID 485294; Potency, µM (doses to about 114 µM), actives largely listed as inhibitors; AmpC hydrolysis of nitrocefin, absorbance 480 nm, 0.01% Triton; P00811; hit rate 0.041% among 370,000; further: nearly all actives have a fitted effect of over 25% in size
Target sequence (P00811 whole entry, looked up): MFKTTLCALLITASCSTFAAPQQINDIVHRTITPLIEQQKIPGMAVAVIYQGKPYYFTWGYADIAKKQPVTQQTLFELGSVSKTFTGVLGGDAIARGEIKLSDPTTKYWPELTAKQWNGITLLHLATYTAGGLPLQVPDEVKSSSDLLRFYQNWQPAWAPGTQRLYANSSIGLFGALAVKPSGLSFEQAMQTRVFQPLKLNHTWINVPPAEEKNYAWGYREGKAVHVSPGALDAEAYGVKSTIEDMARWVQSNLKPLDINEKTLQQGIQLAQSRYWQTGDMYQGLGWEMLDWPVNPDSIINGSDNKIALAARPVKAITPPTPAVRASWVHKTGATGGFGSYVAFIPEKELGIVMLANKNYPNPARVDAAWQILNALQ
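AmpC (5.3 nM in the dispensed reagent) in 20 mM phosphate pH 7.0 with 0.01% (detergent screen) or 0.0001% Triton X-100 was preincubated with compounds for 15 min at room temperature. Nitrocefin was then added from an 800 uM solution, and hydrolysis was followed at 480 nm.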
AmpC inh no detg = inhibitors of E. coli AmpC beta-lactamase without detergent; P00811; AmpC nitrocefin hydrolysis, absorbance 480 nm, 0.0001% Triton; Potency, µM (highest dose often 57.1 µM), most hits filed as inhibitors; hit rate 0.52% among 330,000; further: nearly all actives have a fitted effect of over 20% in size
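AmpC (5.3 nM in the dispensed reagent) in 20 mM phosphate pH 7.0 with 0.01% (detergent screen) or 0.0001% Triton X-100 was preincubated with compounds for 15 min at room temperature. Nitrocefin was then added from an 800 uM solution, and hydrolysis was followed at 480 nm.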
Hits are given with their value; i = inactive; ? = inconclusive; nt = no result shown; [ ] = remark or other dose. The list is not random: actives were taken first. Their share in the collection is about 11%. The call rests on the fitted dose curve; in most records, active means well fitted curve in the direction sought with a large enough effect; inconclusive means small, poorly fitted or top-dose-only effect, or another doubt; inactive means no such curve, though single readings can be large; an effect the other way counts as inactive or inconclusive.

SMILES	Pf growth 48h	HCV inh	AMA1 RON2 block	Pf growth 96h	AmpC inh detg	AmpC inh no detg
COc1nc(N(c2ccccc2)c2ccccc2)nc(-n2ccnc2)n1	12µM	?	i	?	i	i
CC(CC(=O)NCc1ccc(Cl)cc1)c1ccccc1 (stereo unspecified)	i	i	i	?	i	i
Cn1c(=O)[nH]c(=O)c2c1nc(N1CCCCCC1)n2CCCSc1nnnn1-c1ccccc1	?	i	nt	2.33µM	?	i
Cc1nn(C(C)(C)C)c(OC(=O)C2CCCC2)c1S(=O)(=O)c1ccccc1	i	i	i	10µM	i	i
CCC(C)(C)n1nnnc1CN(Cc1cc2cc(OC)ccc2[nH]c1=O)C1CCCC1	?	?	i	i	i	i
O=C(Nc1ccccc1OCc1cc(=O)n2ccccc2n1)c1cccc(Br)c1	nt	nt	nt	nt	i	nt
CCOC(=O)c1c(C)n(C)c2ccc(OCC(O)Cn3c(C)nc4ccccc43)cc12 (stereo unspecified)	10µM	10µM	i	nt	?	i
Cc1cc(OCCn2cc(/C(N)=N/O)c3ccccc32)ccc1Cl	?	7.1µM	i	?	?	16µM
Cc1nc2ccccc2n1/N=C/c1ccc([N+](=O)[O-])s1	4.1µM	4.5µM	i	4.1µM	i	i
COC(=O)C1=C(c2ccccc2OCc2ccccc2)C[C@@H]2CC[C@H]1N2C(=O)NCc1ccc(Br)cc1	10µM	?	i	?	i	i
Cc1ccc(S(=O)(=O)c2cc3c(=O)n4ccccc4nc3n(CCc3ccccc3)c2=N)cc1	2.1µM	i	i	i	?	i
CCOC(=O)C(=Cc1cc(=O)c(OC)co1)C(=O)OCC	?	10µM	i	?	i	i
Cc1ccc2nc(C)c3c(c2c1)OC(C(C)(Cl)Br)C3 (stereo unspecified)	13µM	7.1µM	i	?	i	i
CC(NCc1cccc(Cl)c1Cl)C(O)c1ccccc1 (stereo unspecified)	9.3µM	i	i	4.7µM	?	i
COc1ccc(Cn2nnnc2CN(Cc2cc3cccc(C)c3[nH]c2=O)C2CCCC2)cc1	10µM	?	i	i	i	i
CN(C1=C(N2CCOCC2)C(=O)c2ccccc2C1=O)c1ccccc1	?	i	16µM	i	i	i
Cc1cccc(NC(=O)c2cc3c(=O)n(Cc4ccco4)ccc3nc2C)c1	nt	nt	nt	nt	i	nt
Brc1ccccc1CNCCc1ccc2c(c1)OCO2	i	i	i	12µM	i	i
CCn1c(NCc2cc(OC)c(OC)c(OC)c2)nc2ccccc21	i	i	i	0.23µM	i	i
COc1ccc(-c2nnc3ccc(SCC(=O)Nc4cc(C)on4)nn23)cc1	i	nt	nt	?	i	i
Cc1cccc(C(C)C)c1NC(=O)COC(=O)c1cccc(S(=O)(=O)N2CCc3ccccc3C2)c1	i	i	i	i	i	7.9µM
CC(=O)Nc1ccc(C(=O)Nc2cc(C(F)(F)F)ccc2-n2cnc3ccccc32)cc1	i	i	i	i	i	i
COc1ccc2nc(C)c3c(c2c1)OC(C(C)(Cl)Br)C3 (stereo unspecified)	i	i	i	i	i	i
Cc1ccccc1OCC(=O)OCc1cc(=O)n2nc(C3CC3)sc2n1	nt	nt	nt	nt	i	nt
CC1(C)Cc2nc3nc(SCC(=O)NCc4ccccc4)n(-c4ccccc4)c(=O)c3cc2CO1	i	nt	nt	?	i	i
SMILES	Pf growth 48h	HCV inh	AMA1 RON2 block	Pf growth 96h	AmpC inh detg	AmpC inh no detg
Cc1ccc(-n2ncc3c(N4CCN(Cc5ccccc5)CC4)ncnc32)cc1C	nt	nt	nt	nt	i	nt
Cc1oc2c(CN3CCCCC3)c(O)ccc2c(=O)c1-c1ccc(Br)cc1	?	i	i	1.2µM	i	i
O=S(=O)(c1ccc(Br)cc1)c1nnn2c1nc(NCc1ccc3c(c1)OCO3)c1sccc12	nt	nt	nt	nt	i	nt
CN1CCN(CCCNC(=O)c2ccc(/C=C3\Sc4ccccc4N(Cc4ccc(F)cc4)C3=O)cc2)CC1	?	?	i	?	i	i
CC(C)c1ccc(NC(=O)CSc2n[nH]c(=O)n2Cc2ccco2)cc1	?	?	i	13µM	i	i
CCOC(=O)c1c(C)n(-c2ccc(C)cc2)c2ccc(OCC(O)CN3CCN(C)CC3)cc12 (stereo unspecified)	9.3µM	?	i	i	i	i
CCOC(=O)c1c(-c2ccc(-c3ccccc3)cc2)csc1NC(=O)C1C2CCC(O2)C1C(=O)O (stereo unspecified)	?	i	i	i	i	i
Cc1ccccc1/C=C(\C#N)c1nc(-c2ccc(Cl)cc2)cs1	nt	nt	nt	nt	i	nt
CCOC(=O)c1c(-c2ccc(OC)c(OC)c2)csc1NC(=O)c1ccc(C)cc1	nt	nt	nt	nt	i	nt
Nc1ccc(Sc2ccc([N+](=O)[O-])cc2)cc1	i	i	i	12µM	i	i
O=S(=O)(NCCc1ccc(Cl)cc1)c1ccc(N2CCCCS2(=O)=O)cc1	nt	nt	nt	nt	i	nt
CC(C)(C)OC(=O)N1CCC[C@H]1c1nnc(SCc2c(Cl)cccc2Cl)o1	9.3µM	i	i	?	?	i
Cc1ccc(NC(=O)c2cnc(SCC(=O)N3CCCc4ccccc43)n(C)c2=O)cc1C	nt	nt	nt	nt	i	nt
COc1ccc(CN2COc3ccc4c(-c5ccccc5)cc(=O)oc4c3C2)cc1OC	nt	nt	nt	nt	i	nt
Cc1ccc(C)c(NC(=O)CSc2nnc(-c3ccccc3)o2)c1	i	i	i	i	?	40µM
CCc1nnc(NC(=O)C(CC)c2ccccc2)s1 (stereo unspecified)	i	i	i	i	?	i
CN(C(=O)c1oc(=O)c2ccccc2c1-c1ccccc1)c1cccc(Cl)c1	nt	nt	nt	nt	i	nt
COC(=O)c1c(-c2ccc(C)cc2)csc1NC(=S)NC(=O)c1ccc(F)cc1	?	i	i	8.3µM	i	i
COc1ccc(N(CC(=O)N2CC=C(c3ccccc3)CC2)S(=O)(=O)c2c(C)noc2C)cc1	nt	i	i	3.7µM	?	i
CCOc1ccc(NC(=O)CC2C(=O)N(c3cccc(C)c3)C(=O)N2CCC2=CCCCC2)cc1 (stereo unspecified)	nt	nt	nt	nt	i	nt
Cc1nn(C(C)C(=O)NC2CCCCC2)c(=O)c2nn(-c3ccccc3)c(C)c12 (stereo unspecified)	i	i	i	12µM	i	i
CC(C)(C)C1CCc2c(sc(NC(=O)CSc3ncn[nH]3)c2C#N)C1 (stereo unspecified)	i	?	i	i	?	i
O=C(CSc1nc2ccccc2o1)Nc1cc(C(F)(F)F)ccc1N1CCOCC1	11.7µM	?	i	nt	i	i
COc1ccc(Cn2nnnc2CN(Cc2cc3ccc(C)cc3[nH]c2=O)C2CCCC2)cc1	9.3µM	10µM	i	i[5.75 µM]	?	i
COc1cccc(C(=O)NCC2CCCN2S(=O)(=O)c2ccccc2)c1 (stereo unspecified)	?	i	i	11.7µM	i	i
O=C1C2C(C(=O)N1/N=C/c1cc([N+](=O)[O-])c(O)cc1O)C1C=CC2C12CC2 (stereo unspecified)	i	i	i	i	i	i
COc1ccc(NC(=O)Cn2ncc3c4ccccc4n(Cc4ccccc4)c3c2=O)cc1OC	nt	nt	nt	nt	i	nt
Cc1ccc(C)c(-n2nnc(-c3nc(-c4ccc(Cl)cc4)no3)c2N)c1	nt	nt	nt	nt	i	nt

Screens as filed in PubChem BioAssay.
